hNpr1 antagonist = human Npr1 receptor antagonism | P16066 | 76,000 tested, 1.6% active | Potency, µM (titrated, usually from 46.3 µM), for the others: at the highest dose activity change, negative = inhibition, usual class: inhibitors | HEK293 hNpr1 GloSensor cGMP, ANP-stimulated luminescence | AID 1347048; calls by dose curve; also: % is scaled to controls: 0 for no effect and ±100 for the full control effect; nearly all actives have a fitted effect of over 60% in size
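HEK293 cells stably expressing human Npr1 and cGMP GloSensor pGS-40F, loaded 2 h with 2% GloSensor reagent, given compound 30 min at room temperature. Luminescence read before and 20 min after 0.1 nM hNppA.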
SNCA viab count = counter-screen for SNCA expression inhibitors: cell viability; HEK-293-SNCA-luc viability, GF-AFC fluorescence, 24 h; Potency, µM (top dose mostly 57.1 µM), for inactives: top-dose activity change, negative = cytotoxicity, most hits filed as cytotoxic; 150,000 tested, 0.12% active; AID 1671193;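 also: 0% = DMSO-treated cells and -100% = medium-only wells without cells; nearly all actives have a fitted effect of over 30% in size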
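HEK-293-SNCA-luc cells (1500/well) plated 24 h, then exposed 24 h to a dilution series; GF-AFC added 30 min at 37C, fluorescence 405/540 nm; normalised to medium-only and DMSO wells, Hill fit.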
FLuc inh-1 = inhibitors of firefly (Photinus pyralis) luciferase. P08659. purified P. pyralis luciferase, luminescence, biochemical. Potency, µM (series often up to 115 µM), hits mostly inhibitors. 76,000 tested, 2.5% active. AID 1347043; also: % is scaled to controls: 0 for no effect and ±100 for the full control effect; nearly all actives have a fitted effect of over 65% in size
Target sequence (P08659 whole entry, looked up): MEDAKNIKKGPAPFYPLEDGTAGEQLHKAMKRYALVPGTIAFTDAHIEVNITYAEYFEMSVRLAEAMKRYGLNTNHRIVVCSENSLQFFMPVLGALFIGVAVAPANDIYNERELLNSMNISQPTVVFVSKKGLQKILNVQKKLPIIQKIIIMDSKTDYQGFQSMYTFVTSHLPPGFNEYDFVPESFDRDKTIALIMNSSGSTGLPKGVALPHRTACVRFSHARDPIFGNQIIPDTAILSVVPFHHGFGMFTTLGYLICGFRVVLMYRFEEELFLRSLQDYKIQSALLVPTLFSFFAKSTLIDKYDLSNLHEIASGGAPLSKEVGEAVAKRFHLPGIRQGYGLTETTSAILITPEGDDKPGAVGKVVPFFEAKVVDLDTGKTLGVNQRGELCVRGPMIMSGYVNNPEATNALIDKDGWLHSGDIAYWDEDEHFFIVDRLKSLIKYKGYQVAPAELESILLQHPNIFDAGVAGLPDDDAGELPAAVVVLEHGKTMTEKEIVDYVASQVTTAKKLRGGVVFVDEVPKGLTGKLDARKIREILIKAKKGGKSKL
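Purified P. pyralis luciferase (10nM final) in 50mM Tris acetate pH 7.5, 10mM Mg acetate, 0.01% Tween-20, 0.05% BSA with 10uM D-luciferin and 10uM ATP. Compounds titrated qHTS. Luminescence imaged on CCD.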
3T3 cytotox = kills NIH 3T3 cells | NIH 3T3 viability, CellTiter-Glo ATP luminescence, 48-72 h | Potency, µM (series often up to 96.7 µM), inactives show top-dose activity change, negative = cytotoxicity, actives largely listed as inhibitors | 94,000 tested, 4.3% active; also: % is scaled to controls: 0 for no effect and ±100 for the full control effect; nearly all actives have a fitted effect of over 55% in size
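ATP-dependent luminescence (CellTiter-Glo) served as the viability signal for NIH 3T3 cells treated with compound for 48 or 72 hr at 37 °C.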
SNCA expr inhib = reduces expression of the alpha-synuclein gene | HEK-293 SNCA-luciferase knock-in, luminescence, 24 h | Potency, µM (top dose mostly 57.2 µM), inactives show at the top dose activity change, negative = inhibition, actives largely listed as inhibitors | 140,000 tested, 0.17% active;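 also: plate controls were DMSO cells for no effect and cell-free wells for full effect; nearly all actives have a fitted effect of over 45% in size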
HEK293 tox = HEK 293 cell cytotoxicity; HEK 293 viability, ATP luminescence (CellTiter-Glo), 48-72 h; Potency, µM (highest dose often 115 µM), inactives show at the highest dose activity change, negative = cytotoxicity, usual class: inhibitors; 94,000 tested, 6.6% active; AID 1345083; also: % is scaled to controls: 0 for no effect and ±100 for the full control effect; nearly all actives have a fitted effect of over 60% in size
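ATP-coupled CellTiter-Glo luminescence served as viability read-out, recorded 10 min after reagent addition at room temperature. HEK 293 cells, 250 cells/well, had been incubated with pintool-transferred compound for 48 or 72 hr at 37 degree Celsius.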
FLuc SDR no ATP = stabilizes firefly luciferase without ATP. shares compounds with FLuc inh-1. Purified FLuc-C-HiBiT, Nano-Glo HiBiT luminescence, no ATP. Potency, µM (highest dose often 32.7 µM), for the others: at the top dose activation (signal gain), actives largely listed as activators. 1,300 tested, 7.8% active. AID 1963318; also: nearly all actives have a fitted effect of over 55% in size
FLuc SDR ATP = firefly luciferase binding stabilization, ATP added. shares compounds with FLuc inh-1. purified FLuc-C-HiBiT + ATP, HiBiT complementation luminescence. Potency, µM (titrated, usually from 32.7 µM), for the others: at the highest dose activation (gain of signal), most hits filed as activators. 1,300 tested, 8.7% active. AID 1963319;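 also: signal reports ligand binding via conformational change of the enzyme rather than luciferase catalysis; % of control where 0% means no effect; nearly all actives have a fitted effect of over 55% in size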
FLuc inh-2 = firefly luciferase enzyme inhibition; 1,300 tested, 42% active; AID 1963320; shares compounds with FLuc inh-1; Potency, µM (top dose mostly 32.7 µM), inactives show at the highest dose activity change, negative = inhibition, actives largely listed as inhibitors; purified FLuc-C-HiBiT enzyme, luciferin luminescence; also: % is scaled to controls: 0 for no effect and ±100 for the full control effect; nearly all actives have a fitted effect of over 70% in size
The depositor's hits bear a star; i = inactive; ? = inconclusive; / = not tested or not shown; [ ] = remark or other dose. Most compounds without a hit are left out; they make up all but 7.4% or so of the library. Unless noted, calls follow the shape of the dose curve; as a rule, active = well fitted curve in the direction sought with a large enough effect; inconclusive = small, poorly fitted or top-dose-only effect, or another doubt; inactive = no such curve, though single readings can be large; an effect the other way counts as inactive or inconclusive. Potency is read from the fitted curve at half-maximal effect.

SMILES	hNpr1 antagonist	SNCA viab count	FLuc inh-1	3T3 cytotox	SNCA expr inhib	HEK293 tox	FLuc SDR no ATP	FLuc SDR ATP	FLuc inh-2
Cc1nnc(CN(C)c2ccc(-c3nc(-c4cccc(Cl)c4)no3)cn2)o1	11.2µM*	-4.1%	1.12µM*	?	56.9%	?	17.0%	17.7%	4.95µM*
Nc1ccc(-c2nc3ccccc3s2)cc1	/	/	/	/	/	/	?	?	1.76µM*
Cc1ccc(NC(=O)N2CCCC(c3noc(COc4ccccc4)n3)C2)cc1C (stereo not given)	-16.7%	8.8%[12.5 µM]	3.98µM*	?	34.4%	?	24.8%	16.3%	8.81µM*
Cc1ccc(NC(=O)N2CCC(CCNC(=O)C3CC3)CC2)cc1F	-13.9%	1.6%	11.2µM*	-16.9%	-16.1%	-11.7%	?	?	?
O=C(c1ccc(F)cc1)N1CCC2(CC1)COc1ccccc1NC2=O	-3.7%	-0.8%	i	-28.8%	-4.1%	?	/	/	/
Cc1ccc(C)c(NC(=O)CN2C(=O)NC(c3ccc(Cl)cc3)C3=C2COC3=O)c1 (stereo not given)	-8.7%	6.0%	i	?	?	?	/	/	/
O=C(c1ccc(CSc2nc3ccncc3n2Cc2ccccc2F)cc1)N1CCCCC1	/	7.1%	/	/	128.0%	/	16.4%	10.7%	?
CN(C)c1ccc(-c2nc(C3CCOC3)no2)cc1 (stereo not given)	?	-4.3%	3.98µM*	-32.8%	-13.9%	?	24.5%	?	?
CN(c1ccc(NC(=O)Nc2ccc(OC(F)(F)F)cc2)cc1)c1ccnc(Nc2cccc(S(N)(=O)=O)c2)n1	/	/	/	/	/	/	16.0%	8.9%	2.0%
CCOC(=O)c1cccc(Nc2nc(-c3ccccc3)no2)c1	-30.5%	-8.7%	1.78µM*	-27.5%	131.3%	28.2µM*	14.0%	?	?
Cc1cn2nc(C(=O)Nc3ccc(N(C)C)cc3)cc2c(N2CCCC2)n1	9.6%	-20.0%	5.01µM*	?	80.1%	?	12.8%	13.2%	?
c1ccc(CCCNc2nccc(-c3ccccn3)n2)nc1	1.5%	-5.7%	10µM*	-30.2%	37.5%	?	14.4%	15.3%	1.2%
COc1ccc2oc(=O)c(C(=O)Nc3cccc(C(=O)O)c3)cc2c1	/	15.3%	/	/	-25.3%	/	12.4µM*	0.0495µM*	0.0157µM*
CCn1nccc1C(=O)NCCc1ncc(C)n1Cc1ccccc1	9.2%	-8.7%	i	-27.3%	-3.4%	?	/	/	/
Cc1ccc(C2Cn3nnc(C(=O)N4CCC(C(=O)NC(C)c5ccccc5)CC4)c3CO2)cc1 (stereo not given)	2.8%	10.8%	?	-10.1%	62.8%	-29.6%	/	/	/
CC(=O)N[C@@H]1C=C[C@@H](c2c(C)nn(-c3ccc(C(F)(F)F)cc3)c2C)C1	?	-14.3%[87.6 µM]	14.1µM*	89.1µM*	86.6%[87.6 µM]	79.4µM*	16.2%[49.3 µM]	?	?
O=C1C[C@H]2CC[C@@H](CN1)N2Cc1ccc(OCc2ccccc2)cc1	?	-6.8%	11.2µM*	?	-18.6%	?	12.9%	11.0%	?
Cc1cnc(NC(=O)c2ccc3c(c2)OCC(=O)N(C)C3)s1	/	/	/	/	/	/	?	?	14.3µM*
CN1CCN(c2nc3c(c(=O)[nH]2)CCN(Cc2cc(F)ccc2F)CC3)CC1	-1.3%	0.9%	i	-3.8%	-2.0%	-2.6%	/	/	/
CC(C)(C)C(=O)Nc1ccc(-c2nc3ccccc3s2)cc1	/	-8.9%	/	/	1.41µM*	/	0.0785µM*	0.0442µM*	0.0197µM*
O=C(c1ccc(Br)o1)N1CCc2nn(CC3CC3)c(=O)n2CC1	3.4%	-8.7%	i	-12.3%	1.5%	-11.2%	/	/	/
O=S(=O)(c1ccccc1)N1CC[C@@H]2COCCN(Cc3cccnc3)[C@@H]2C1	-18.2%	0.4%	i	-24.4%	-14.1%	?	/	/	/
COCc1nncn1C1CCN(C(=O)c2ccc(OC)cc2)CC1	0.0%	2.8%	i	i	3.8%	4.1%	/	/	/
O=C(C1CCC1)N1CCN(C2CCN(Cc3cccnc3)C2=O)CC1 (stereo not given)	-12.1%	-4.7%	i	3.4%	-20.2%	?	/	/	/
CC(C)C1=NOC2(CCCN([S+](=O)([O-])c3cccs3)C2)C1 (stereo not given)	/	4.7%	/	i	17.3%	i	/	/	/
SMILES	hNpr1 antagonist	SNCA viab count	FLuc inh-1	3T3 cytotox	SNCA expr inhib	HEK293 tox	FLuc SDR no ATP	FLuc SDR ATP	FLuc inh-2
Cc1c(C(C)NC(=O)CO)cnn1-c1cccc2ccccc12 (stereo not given)	-0.5%	3.7%	i	-5.5%	3.9%	1.6%	/	/	/
COc1ccc(Nc2ncc(-c3ccccc3OC)c3c2OCC3)cc1	-26.7%[70.6 µM]	?	?	?	38.3%[87.6 µM]	?	/	/	/
Cc1ccc(C(=O)N(C)Cc2cccn2C)cc1	19.0%[70.6 µM]	1.9%[87.6 µM]	?	-20.1%[138 µM]	51.7%[87.6 µM]	-8.2%[172 µM]	/	/	/
COc1ccccc1-c1cc(C(=O)NC2CCCCC2)nn2cnnc12	/	7.7%	/	-8.8%	-1.2%	?	/	/	/
CC(C)(C)c1nnc([C@H]2CCN(Cc3ccco3)C2)o1	-6.4%[70.6 µM]	3.3%[87.6 µM]	i	-13.3%[230 µM]	11.5%[87.6 µM]	-16.8%[230 µM]	/	/	/
CC(C)N1C(=O)C(CC(=O)O)=C2CCCCC21 (stereo not given)	1.1%	-2.5%	i	1.4%	5.3%	i	/	/	/
CCC(C)NC(=O)C(NC(=O)c1ccccc1F)C1CCN(C(=O)c2ccc(OC)cc2)CC1 (stereo not given)	0.7%	-5.0%	i	-9.9%	-4.2%	2.9%	/	/	/
CC(=O)c1cccc(Nc2nn(-c3ccc(OC(F)(F)F)cc3)nc2C(C)=O)c1	/	7.9%	/	/	-4.4%	/	24.1%	13.8%	?
CSc1ccc(-c2cccc(C(=O)NCC(=O)NCc3ccccc3)c2)cc1	/	-25.0%	/	?	-11.1%	?	/	/	/
